Legend:
[1] = target: Serine/threonine-protein kinase MRCK alpha (Homo sapiens) (UniProt Q5VT25); details: at 0.1 µM
[2] = target: Serine/threonine-protein kinase MRCK alpha (Homo sapiens) (UniProt Q5VT25); details: at 1 µM
[3] = target: Serine/threonine-protein kinase MRCK beta (Homo sapiens) (UniProt Q9Y5S2); details: at 0.1 µM
[4] = target: Serine/threonine-protein kinase MRCK beta (Homo sapiens) (UniProt Q9Y5S2); details: at 1 µM
[5] = target: Ribosomal protein S6 kinase alpha-5 (Homo sapiens) (UniProt O75582); details: at 0.1 µM
[6] = target: Ribosomal protein S6 kinase alpha-5 (Homo sapiens) (UniProt O75582); details: at 1 µM
[7] = target: Ribosomal protein S6 kinase alpha-4 (Homo sapiens) (UniProt O75676); details: at 0.1 µM
Chain of Ribosomal protein S6 kinase alpha-4 (Homo sapiens) (O75676 whole entry, looked up): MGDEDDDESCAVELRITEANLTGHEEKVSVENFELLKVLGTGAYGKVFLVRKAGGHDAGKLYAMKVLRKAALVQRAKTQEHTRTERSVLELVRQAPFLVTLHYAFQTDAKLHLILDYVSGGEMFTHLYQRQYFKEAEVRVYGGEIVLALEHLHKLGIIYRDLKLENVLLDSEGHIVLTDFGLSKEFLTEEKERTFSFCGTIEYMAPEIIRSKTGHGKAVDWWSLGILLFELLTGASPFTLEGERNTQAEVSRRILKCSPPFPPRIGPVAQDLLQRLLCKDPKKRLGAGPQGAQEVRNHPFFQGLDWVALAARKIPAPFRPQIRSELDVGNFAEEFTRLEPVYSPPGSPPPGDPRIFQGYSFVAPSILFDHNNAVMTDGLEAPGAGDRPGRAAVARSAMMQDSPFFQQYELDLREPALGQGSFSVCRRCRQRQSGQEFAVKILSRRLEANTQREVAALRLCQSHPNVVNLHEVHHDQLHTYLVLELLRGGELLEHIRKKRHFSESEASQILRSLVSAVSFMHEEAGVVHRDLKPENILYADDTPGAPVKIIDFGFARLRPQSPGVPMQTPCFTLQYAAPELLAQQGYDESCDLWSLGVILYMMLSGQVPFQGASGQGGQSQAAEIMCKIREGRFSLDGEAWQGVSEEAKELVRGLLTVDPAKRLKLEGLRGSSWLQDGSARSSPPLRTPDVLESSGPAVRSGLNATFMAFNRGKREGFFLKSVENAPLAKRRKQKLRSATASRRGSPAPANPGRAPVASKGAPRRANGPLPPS

[8] = target: Ribosomal protein S6 kinase alpha-4 (Homo sapiens) (UniProt O75676); details: at 1 µM
[9] = target: Ribosomal protein S6 kinase beta-1 (Homo sapiens) (UniProt P23443); details: at 0.1 µM
Chain of Ribosomal protein S6 kinase beta-1 (Homo sapiens) (P23443 whole entry, looked up): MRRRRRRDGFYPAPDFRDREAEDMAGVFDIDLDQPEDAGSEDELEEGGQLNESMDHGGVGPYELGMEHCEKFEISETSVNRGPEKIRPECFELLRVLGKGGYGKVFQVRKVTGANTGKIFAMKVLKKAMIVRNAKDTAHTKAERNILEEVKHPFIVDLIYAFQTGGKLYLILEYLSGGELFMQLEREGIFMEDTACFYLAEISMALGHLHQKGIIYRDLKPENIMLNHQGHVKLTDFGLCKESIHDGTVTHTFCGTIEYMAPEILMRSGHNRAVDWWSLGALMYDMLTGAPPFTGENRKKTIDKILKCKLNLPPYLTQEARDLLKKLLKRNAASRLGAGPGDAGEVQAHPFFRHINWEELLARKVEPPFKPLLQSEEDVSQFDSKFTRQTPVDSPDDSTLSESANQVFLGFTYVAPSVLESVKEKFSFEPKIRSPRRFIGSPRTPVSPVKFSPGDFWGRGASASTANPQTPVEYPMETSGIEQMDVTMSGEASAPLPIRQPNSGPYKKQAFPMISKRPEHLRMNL

[10] = target: Ribosomal protein S6 kinase beta-1 (Homo sapiens) (UniProt P23443); details: at 1 µM
[11] = target: T1, 3-phosphoinositide-dependent protein kinase 1 (Homo sapiens) (UniProt O15530); details: at 0.1 µM;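 note: values are mean inhibition of PDK1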
T1 sequence (whole entry): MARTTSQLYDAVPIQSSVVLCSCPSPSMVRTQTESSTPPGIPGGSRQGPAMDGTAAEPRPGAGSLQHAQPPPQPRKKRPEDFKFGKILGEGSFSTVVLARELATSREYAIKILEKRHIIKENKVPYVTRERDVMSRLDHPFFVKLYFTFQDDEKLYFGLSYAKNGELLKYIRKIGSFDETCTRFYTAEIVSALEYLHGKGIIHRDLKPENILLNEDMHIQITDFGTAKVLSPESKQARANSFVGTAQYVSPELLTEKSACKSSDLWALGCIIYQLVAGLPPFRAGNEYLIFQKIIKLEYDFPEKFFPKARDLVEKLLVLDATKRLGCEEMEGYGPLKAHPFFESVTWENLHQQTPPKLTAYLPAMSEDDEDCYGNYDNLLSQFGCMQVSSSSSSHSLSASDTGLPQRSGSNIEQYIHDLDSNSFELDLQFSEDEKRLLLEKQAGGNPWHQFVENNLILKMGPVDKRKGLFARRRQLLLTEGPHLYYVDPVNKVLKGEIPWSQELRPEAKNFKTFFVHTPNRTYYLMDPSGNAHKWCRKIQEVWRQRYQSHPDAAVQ

[12] = target: cAMP-dependent protein kinase catalytic subunit alpha (Homo sapiens) (UniProt P17612); details: at 0.1 µM
[13] = target: cAMP-dependent protein kinase catalytic subunit alpha (Homo sapiens) (UniProt P17612); details: at 1 µM
[14] = target: Protein kinase C alpha type (Homo sapiens) (UniProt P17252); details: at 0.1 µM
[15] = target: Protein kinase C alpha type (Homo sapiens) (UniProt P17252); details: at 1 µM
[16] = target: Protein kinase C beta type (Homo sapiens) (UniProt P05771); details: at 0.1 µM
Chain of Protein kinase C beta type (Homo sapiens) (P05771 2-671 limits assumed): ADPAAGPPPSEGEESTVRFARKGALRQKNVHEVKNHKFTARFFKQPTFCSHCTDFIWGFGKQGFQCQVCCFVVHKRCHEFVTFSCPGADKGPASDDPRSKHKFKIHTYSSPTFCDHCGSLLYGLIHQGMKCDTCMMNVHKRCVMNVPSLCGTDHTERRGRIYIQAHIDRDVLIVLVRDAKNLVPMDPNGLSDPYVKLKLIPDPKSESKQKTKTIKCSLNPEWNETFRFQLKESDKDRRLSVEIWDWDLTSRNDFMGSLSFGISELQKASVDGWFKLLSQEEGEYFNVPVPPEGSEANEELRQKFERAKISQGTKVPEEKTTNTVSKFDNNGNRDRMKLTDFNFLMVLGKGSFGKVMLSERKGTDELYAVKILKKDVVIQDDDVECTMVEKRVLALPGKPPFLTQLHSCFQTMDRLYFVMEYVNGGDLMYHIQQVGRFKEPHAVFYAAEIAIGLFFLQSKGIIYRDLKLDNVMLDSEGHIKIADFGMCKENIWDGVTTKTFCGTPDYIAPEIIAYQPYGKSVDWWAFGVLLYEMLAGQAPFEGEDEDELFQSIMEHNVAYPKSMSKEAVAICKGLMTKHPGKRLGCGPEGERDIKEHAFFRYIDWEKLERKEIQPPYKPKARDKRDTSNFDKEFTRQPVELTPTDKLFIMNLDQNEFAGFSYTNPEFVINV

[17] = target: Protein kinase C beta type (Homo sapiens) (UniProt P05771); details: at 1 µM
[18] = target: Protein kinase C eta type (Homo sapiens) (UniProt P24723); details: at 0.1 µM
Chain of Protein kinase C eta type (Homo sapiens) (P24723 whole entry): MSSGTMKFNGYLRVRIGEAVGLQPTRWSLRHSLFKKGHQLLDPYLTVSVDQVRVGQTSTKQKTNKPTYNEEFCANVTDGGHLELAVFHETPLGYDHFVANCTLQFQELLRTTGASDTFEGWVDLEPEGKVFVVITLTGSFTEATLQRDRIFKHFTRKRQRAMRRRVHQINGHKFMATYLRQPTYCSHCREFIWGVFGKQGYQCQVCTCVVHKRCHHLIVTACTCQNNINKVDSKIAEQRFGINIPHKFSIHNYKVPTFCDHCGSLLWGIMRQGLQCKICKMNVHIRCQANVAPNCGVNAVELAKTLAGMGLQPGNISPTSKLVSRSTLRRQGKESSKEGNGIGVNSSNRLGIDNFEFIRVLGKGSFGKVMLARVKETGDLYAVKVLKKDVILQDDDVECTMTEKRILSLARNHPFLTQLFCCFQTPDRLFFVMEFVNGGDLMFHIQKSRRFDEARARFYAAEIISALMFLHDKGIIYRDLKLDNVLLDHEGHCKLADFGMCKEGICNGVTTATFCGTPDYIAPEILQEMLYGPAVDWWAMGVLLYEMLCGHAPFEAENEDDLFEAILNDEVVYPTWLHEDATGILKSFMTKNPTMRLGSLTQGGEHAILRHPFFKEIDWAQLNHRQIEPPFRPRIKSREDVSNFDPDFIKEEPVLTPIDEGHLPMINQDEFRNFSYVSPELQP

[19] = target: Protein kinase C eta type (Homo sapiens) (UniProt P24723); details: at 1 µM
[20] = target: Protein kinase C gamma type (Homo sapiens) (UniProt P05129); details: at 0.1 µM;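 note: values are mean percent inhibition of PKC gamma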

Chain of Serine/threonine-protein kinase MRCK alpha (Homo sapiens) (Q5VT25 whole entry): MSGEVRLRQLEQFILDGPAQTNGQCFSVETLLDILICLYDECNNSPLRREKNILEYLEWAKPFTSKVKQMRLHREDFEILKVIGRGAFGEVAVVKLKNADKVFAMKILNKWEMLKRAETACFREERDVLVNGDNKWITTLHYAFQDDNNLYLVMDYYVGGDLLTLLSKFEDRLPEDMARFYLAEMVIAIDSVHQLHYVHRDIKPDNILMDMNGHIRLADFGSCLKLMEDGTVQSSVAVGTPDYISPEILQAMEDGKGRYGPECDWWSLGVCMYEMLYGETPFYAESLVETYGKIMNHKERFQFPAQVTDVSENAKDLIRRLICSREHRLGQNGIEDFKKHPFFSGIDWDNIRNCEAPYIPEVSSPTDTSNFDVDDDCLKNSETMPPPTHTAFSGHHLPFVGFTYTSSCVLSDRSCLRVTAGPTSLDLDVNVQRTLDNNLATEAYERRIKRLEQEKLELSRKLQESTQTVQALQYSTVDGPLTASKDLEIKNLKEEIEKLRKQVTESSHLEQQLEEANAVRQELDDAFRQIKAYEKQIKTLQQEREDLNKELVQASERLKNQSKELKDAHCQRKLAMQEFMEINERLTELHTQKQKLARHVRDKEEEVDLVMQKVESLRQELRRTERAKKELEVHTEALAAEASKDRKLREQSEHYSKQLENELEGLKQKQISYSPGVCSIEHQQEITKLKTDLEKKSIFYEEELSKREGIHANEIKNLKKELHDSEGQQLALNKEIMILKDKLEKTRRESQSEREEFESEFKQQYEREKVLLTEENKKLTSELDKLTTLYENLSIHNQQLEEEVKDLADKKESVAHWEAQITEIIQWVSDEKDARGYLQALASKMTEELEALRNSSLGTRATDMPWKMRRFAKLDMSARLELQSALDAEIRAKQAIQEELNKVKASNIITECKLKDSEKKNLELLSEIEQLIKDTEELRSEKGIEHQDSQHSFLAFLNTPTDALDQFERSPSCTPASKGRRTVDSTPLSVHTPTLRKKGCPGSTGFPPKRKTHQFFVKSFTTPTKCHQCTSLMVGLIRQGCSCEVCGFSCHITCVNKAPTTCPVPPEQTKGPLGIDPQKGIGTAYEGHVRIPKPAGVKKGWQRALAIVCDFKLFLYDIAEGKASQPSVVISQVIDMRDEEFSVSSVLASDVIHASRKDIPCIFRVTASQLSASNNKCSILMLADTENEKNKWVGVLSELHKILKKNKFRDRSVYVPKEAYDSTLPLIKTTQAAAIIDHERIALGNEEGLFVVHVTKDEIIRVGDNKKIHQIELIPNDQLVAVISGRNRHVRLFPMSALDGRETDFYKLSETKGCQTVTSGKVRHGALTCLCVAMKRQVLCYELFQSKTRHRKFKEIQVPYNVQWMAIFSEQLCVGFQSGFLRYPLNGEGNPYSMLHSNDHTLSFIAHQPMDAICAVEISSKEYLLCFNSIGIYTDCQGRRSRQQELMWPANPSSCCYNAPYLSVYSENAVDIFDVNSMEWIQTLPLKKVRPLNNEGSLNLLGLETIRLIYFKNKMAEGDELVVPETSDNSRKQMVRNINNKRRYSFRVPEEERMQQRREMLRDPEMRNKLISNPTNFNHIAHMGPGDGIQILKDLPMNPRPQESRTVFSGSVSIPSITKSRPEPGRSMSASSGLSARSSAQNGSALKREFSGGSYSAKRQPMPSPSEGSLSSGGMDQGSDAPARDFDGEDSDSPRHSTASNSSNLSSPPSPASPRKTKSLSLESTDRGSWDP

| Compound | inhibition [1] [%] | inhibition [2] [%] | inhibition [3] [%] | inhibition [4] [%] | inhibition [5] [%] | inhibition [6] [%] | inhibition [7] [%] | inhibition [8] [%] | inhibition [9] [%] | inhibition [10] [%] | inhibition [11] [%] | inhibition [12] [%] | inhibition [13] [%] | inhibition [14] [%] | inhibition [15] [%] | inhibition [16] [%] | inhibition [17] [%] | inhibition [18] [%] | inhibition [19] [%] | inhibition [20] [%] |
| --- | --- | --- | --- | --- | --- | --- | --- | --- | --- | --- | --- | --- | --- | --- | --- | --- | --- | --- | --- | --- |
| c1ccc(-c2nc3n(c2-c2ccc4c(c2)OCO4)CCC3)nc1 | 1.51 | -0.39 | 1.65 | 4.63 | 8.97 | 8.14 | 5.25 | 6.79 | 1.12 | 0.67 | 0.98 | 1.49 | 5.08 | 0.9 | 1.8 | 3.53 | 5.04 | 1.35 | 1.85 | 0 |
| NC(=O)c1sc(-n2cnc3ccc(C(F)(F)F)cc32)cc1OCc1ccccc1Br | -0.03 | 1.97 | 0.62 | 3.16 | 4.33 | 4.75 | 3.18 | 5.34 | 1.25 | 2.28 | 2.61 | 3.12 | 6.29 | 0.78 | 1.26 | -0.05 | 1.5 | -0.93 | 1.21 | -0.86 |
| CNC(=O)c1cncc(/C=C/c2ccccc2Cl)c1 | 1.52 | 2.33 | -0.05 | 0.26 | 3.05 | 3.68 | 1.83 | 1.78 | 0.27 | 0.23 | -0.25 | 1.4 | 3.17 | 0.42 | -0.07 | 2.7 | 5.12 | 1.33 | 2.39 | 3.03 |
| CCCN(CCS(C)(=O)=O)Cc1ccc(-c2ccc3ncnc(Nc4ccc(OCc5cccc(F)c5)c(Cl)c4)c3c2)o1 | -1.08 | 0.54 | -0.36 | 0.64 | 7.14 | 6.79 | 1.76 | 1.8 | 1.21 | 1.92 | 1.25 | 0.67 | 1.36 | 0.08 | 1.04 | 0.26 | 0.52 | 2.45 | 3.94 | 1.25 |
| O=C(Nc1n[nH]c2cc(-c3ccc(F)cc3)ccc12)C1CC1 | 0.19 | 0.87 | 0.84 | 5.66 | 13.8 | 13.6 | 6.38 | 8.25 | 2 | 2.94 | 1.87 | 1.56 | 5.1 | 0.82 | 2.18 | 2.92 | 6.56 | 3.22 | 6.59 | 3.26 |
| Fc1ccc(-c2nn3ccccc3c2-c2ccncc2)cc1 | 1.08 | 3.93 | 1.99 | 4.92 | 4.62 | 5.97 | 5.06 | 6.2 | 1.21 | 2.15 | 0.82 | 2.55 | 16 | 0.75 | 3.12 | 8.61 | 37.8 | 1.31 | 3.71 | -2.68 |
